The text below walks through data of PubChem BioAssay (NCI).

Experiment [1] is described as follows: NCI Yeast Anticancer Drug Screen. Data for the rad50 strain (AID 155).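 Also: 0% = growth of vehicle-only cultures of the same strain.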 The settings on record: S. cerevisiae rad50 strain growth inhibition, hits give high values. The method in brief:
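Vehicle-treated cultures provide the reference for the growth inhibition reported for compound-exposed, repair-deficient yeast.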

The nature of experiment [2]: NCI Yeast Anticancer Drug Screen. Data for the mec2-1 strain (AID 157). The settings on record: S. cerevisiae mec2-1 strain, hits give high values. In short, it runs like this:
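Using mec2-1 yeast: add compound, measure growth, express inhibition versus vehicle-treated cultures.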

A short description of experiment [3]: NCI Yeast Anticancer Drug Screen. Data for the sgs1 mgt1 strain (AID 161).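 Also: 0% = growth of cultures given vehicle only.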 The settings on record: S. cerevisiae sgs1 mgt1 strain, hits give high values. The method in brief:
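This yeast growth screen uses a strain with defined DNA-repair lesions; compound-treated growth is compared with vehicle-treated growth.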

The nature of experiment [4]: NCI Yeast Anticancer Drug Screen. Data for the cln2 rad14 strain (AID 165).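 Also: 0% = growth equal to vehicle treated cultures.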 Conditions: S. cerevisiae cln2 rad14 strain, hits give high values. In short, it runs like this:
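Yeast strain cln2 rad14, bearing defects in cell cycle control and DNA repair, serves as the test system; values reflect growth inhibition compared with vehicle.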

The nature of experiment [5]: NCI Yeast Anticancer Drug Screen. Data for the bub3 strain (AID 167). Conditions: S. cerevisiae bub3 mutant strain, hits give high values. In short, it runs like this: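 Mutant yeast screening strain plus compound; vehicle-treated cultures serve as the 0% inhibition reference.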
The nature of experiment [6]: NCI Yeast Anticancer Drug Screen. Data for the mlh1 rad18 strain (AID 175). The settings on record: S. cerevisiae mlh1 rad18 strain growth inhibition, hits give high values. The method in brief: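 Steps: expose repair-defective yeast to compound; measure growth; express inhibition against vehicle-treated controls.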
Setting [7] is: at 5.0 µM (retest, dose inferred, filed as 0.5).
The mark [8] stands for this setting: at 50.0 µM (retest, dose inferred, filed as 5.0).

Structures are written as SMILES. About 79,000 compounds went through this panel and 15% of them were active in at least one assay; those are over-represented in the sample as a whole. A number with no mark means an inactive call. Active and inactive are the calls of the source. Rule as the data show it: active = growth inhibition above about 70%; inactive = the rest.

As for `O=C1c2ccccc2C(=O)c2c(Nc3cc4c5c(ccc6c7ccc8c9c(cc(Nc%10cccc%11c%10C(=O)c%10ccccc%10C%11=O)c(c3c56)c97)-c3ccccc3C8=O)C(=O)c3ccccc3-4)cccc21`, the growth inhibition in experiment [1] (setting [7]) was 1%; in experiment [1] (setting [8]), 15%; in experiment [1] (at 50.0 µM), 16.9%; in experiment [2] (setting [7]), -5%; in experiment [2] (setting [8]) it was -3%; in experiment [2] (at 50.0 µM), 44%. Further, the growth inhibition is 2% in experiment [3] (setting [7]); -3% in experiment [3] (setting [8]); -1.9% in experiment [3] (at 50.0 µM); -6% in experiment [4] (setting [7]); 4% in experiment [4] (setting [8]); 40.8% in experiment [4] (at 50.0 µM). The growth inhibition was -11% in experiment [5] (setting [7]); 6% in experiment [5] (setting [8]); 3.1% in experiment [5] (at 50.0 µM); -13% in experiment [6] (setting [7]); -4% in experiment [6] (setting [8]); -4.35% in experiment [6] (at 50.0 µM).

For `Cc1ccc(Cc2n[nH]c(=O)n2N2C(=O)c3ccccc3C2=O)cc1`, the growth inhibition is 18% in experiment [1] (setting [7]); 16% in experiment [1] (setting [8]); -24.8% in experiment [1] (at 50.0 µM); 9% in experiment [2] (setting [7]); 14% in experiment [2] (setting [8]); -37.2% in experiment [2] (at 50.0 µM). The growth inhibition in experiment [3] (setting [7]) is 9%; in experiment [3] (setting [8]), 9%; in experiment [3] (at 50.0 µM) it was -33.4%; in experiment [4] (setting [7]) it was 9%; in experiment [4] (setting [8]), 17%; in experiment [4] (at 50.0 µM), -5.1%. The growth inhibition in experiment [5] (setting [7]) is 18%; in experiment [5] (setting [8]), 13%; in experiment [5] (at 50.0 µM), -25.1%; in experiment [6] (setting [7]) it was 13%; in experiment [6] (setting [8]) it was 12%; in experiment [6] (at 50.0 µM), -38.2%.

For `CCCCCCCCCCCCCCCCCC(=O)OCCN1C(=O)c2ccccc2C1=O`, the growth inhibition is -1% in experiment [1] (setting [7]); 4% in experiment [1] (setting [8]); -5.4% in experiment [1] (at 50.0 µM); 10% in experiment [2] (setting [7]); -10% in experiment [2] (setting [8]); 9.15% in experiment [2] (at 50.0 µM). In addition, the growth inhibition was 5% in experiment [3] (setting [7]); 12% in experiment [3] (setting [8]); 17.7% in experiment [3] (at 50.0 µM); -1% in experiment [4] (setting [7]); -6% in experiment [4] (setting [8]); 71.7% (active) in experiment [4] (at 50.0 µM). In addition, the growth inhibition in experiment [5] (setting [7]) was -4%; in experiment [5] (setting [8]), -8%; in experiment [5] (at 50.0 µM) it was 44%; in experiment [6] (setting [7]), -2%; in experiment [6] (setting [8]), -11%; in experiment [6] (at 50.0 µM), 43.3%.

Turning to `Cc1ccc(C)c2[nH]c(-c3ccccc3)cc12`, the growth inhibition in experiment [1] (setting [7]) was -1%; in experiment [1] (setting [8]) it was 99% (active); in experiment [1] (at 50.0 µM), 99.3% (active); in experiment [2] (setting [7]) it was -37%; in experiment [2] (setting [8]), 99% (active); in experiment [2] (at 50.0 µM) it was 99.2% (active). Further, the growth inhibition in experiment [3] (setting [7]) is 0%; in experiment [3] (setting [8]), 99% (active); in experiment [3] (at 50.0 µM) it was 99.3% (active); in experiment [4] (setting [7]), 0%; in experiment [4] (setting [8]), 99% (active); in experiment [4] (at 50.0 µM), 99.1% (active). Moreover, the growth inhibition is -5% in experiment [5] (setting [7]); 99% (active) in experiment [5] (setting [8]); 99.2% (active) in experiment [5] (at 50.0 µM); -1% in experiment [6] (setting [7]); 99% (active) in experiment [6] (setting [8]); 99.2% (active) in experiment [6] (at 50.0 µM).

For `CCNC(=S)N/N=C(/C)c1cccc(/C(C)=N\NC(=S)NCC)n1`, the growth inhibition is 1% in experiment [1] (setting [7]); 12% in experiment [1] (setting [8]); 57.5% in experiment [1] (at 50.0 µM); 10% in experiment [2] (setting [7]); 10% in experiment [2] (setting [8]); 38.4% in experiment [2] (at 50.0 µM). In addition, the growth inhibition in experiment [3] (setting [7]) was 13%; in experiment [3] (setting [8]), 24%; in experiment [3] (at 50.0 µM), 63.7%; in experiment [4] (setting [7]) it was 8%; in experiment [4] (setting [8]) it was 6%; in experiment [4] (at 50.0 µM) it was 19.1%. Moreover, the growth inhibition in experiment [5] (setting [7]) is 18%; in experiment [5] (setting [8]), 38%; in experiment [5] (at 50.0 µM) it was 54.2%; in experiment [6] (setting [7]), 12%; in experiment [6] (setting [8]) it was 22%; in experiment [6] (at 50.0 µM), 37.7%.

In the case of `COc1cc(OC)c(C(c2cc3c(cc2O)OCO3)N2CCOCC2)c(OC)c1` (stereo not given), the growth inhibition in experiment [1] (setting [7]) is 2%; in experiment [1] (setting [8]), 99% (active); in experiment [1] (at 50.0 µM), 57.9%; in experiment [2] (setting [7]), 2%; in experiment [2] (setting [8]) it was 98% (active); in experiment [2] (at 50.0 µM), 61.1%. The growth inhibition in experiment [3] (setting [7]) was -1%; in experiment [3] (setting [8]), 98% (active); in experiment [3] (at 50.0 µM), 50.3%; in experiment [4] (setting [7]), 0%; in experiment [4] (setting [8]), 99% (active); in experiment [4] (at 50.0 µM), 23.7%. Moreover, the growth inhibition in experiment [5] (setting [7]) was 5%; in experiment [5] (setting [8]) it was 99% (active); in experiment [5] (at 50.0 µM), 18.8%; in experiment [6] (setting [7]) it was -2%; in experiment [6] (setting [8]) it was 99% (active); in experiment [6] (at 50.0 µM), 63.2%.

`O=C(c1ccccc1)C1C(c2ccccc2)OP(c2ccccc2)(c2ccccc2)(c2ccccc2)C1c1ccccc1` (stereo not given): the growth inhibition in experiment [1] (setting [7]) is 83% (active); in experiment [1] (setting [8]) it was 99% (active); in experiment [1] (at 50.0 µM), 99.7% (active); in experiment [2] (setting [7]), 96% (active); in experiment [2] (setting [8]), 99% (active); in experiment [2] (at 50.0 µM) it was 99.8% (active). The growth inhibition in experiment [3] (setting [7]) is 83% (active); in experiment [3] (setting [8]) it was 100% (active); in experiment [3] (at 50.0 µM), 99.8% (active); in experiment [4] (setting [7]), 56%; in experiment [4] (setting [8]), 99% (active); in experiment [4] (at 50.0 µM), 99.5% (active). Also, the growth inhibition was 80% (active) in experiment [5] (setting [7]); 99% (active) in experiment [5] (setting [8]); 99.6% (active) in experiment [5] (at 50.0 µM); 84% (active) in experiment [6] (setting [7]); 99% (active) in experiment [6] (setting [8]); 99.8% (active) in experiment [6] (at 50.0 µM).

For `CCOc1cc(C(c2ccc(N(C)C)cc2)c2ccc(N(C)C)cc2)ccc1O`, the growth inhibition in experiment [1] (setting [7]) is -1%; in experiment [1] (setting [8]) it was 26%; in experiment [1] (at 50.0 µM) it was 36.2%; in experiment [2] (setting [7]), -1%; in experiment [2] (setting [8]), 52%; in experiment [2] (at 50.0 µM), 44.8%. For the same molecule, the growth inhibition in experiment [3] (setting [7]) is 0%; in experiment [3] (setting [8]), 54%; in experiment [3] (at 50.0 µM), 74.2% (active); in experiment [4] (setting [7]), 2%; in experiment [4] (setting [8]), 52%; in experiment [4] (at 50.0 µM) it was 84.1% (active). The growth inhibition in experiment [5] (setting [7]) is 8%; in experiment [5] (setting [8]), 79% (active); in experiment [5] (at 50.0 µM) it was 79.4% (active); in experiment [6] (setting [7]) it was 0%; in experiment [6] (setting [8]) it was 42%; in experiment [6] (at 50.0 µM), 59.5%.

For the molecule `Cc1ccc(Oc2ccc(C(=O)C(CN(C)C)CN(C)C)cc2)cc1`, the growth inhibition in experiment [1] (setting [7]) was 93% (active); in experiment [1] (setting [8]), 98% (active); in experiment [1] (at 50.0 µM), 92.1% (active); in experiment [2] (setting [7]), 93% (active); in experiment [2] (setting [8]) it was 96% (active); in experiment [2] (at 50.0 µM) it was 98% (active). Further, the growth inhibition in experiment [3] (setting [7]) is 95% (active); in experiment [3] (setting [8]), 98% (active); in experiment [3] (at 50.0 µM) it was 51.4%; in experiment [4] (setting [7]) it was 75% (active); in experiment [4] (setting [8]), 95% (active); in experiment [4] (at 50.0 µM) it was 95.6% (active). The growth inhibition is 91% (active) in experiment [5] (setting [7]); 96% (active) in experiment [5] (setting [8]); 96.2% (active) in experiment [5] (at 50.0 µM); 96% (active) in experiment [6] (setting [7]); 96% (active) in experiment [6] (setting [8]); 97.1% (active) in experiment [6] (at 50.0 µM).

Turning to `O=S1CCS(=O)C1c1ccccc1` (stereo not given), the growth inhibition in experiment [1] (setting [7]) is -1%; in experiment [1] (setting [8]) it was 28%; in experiment [1] (at 50.0 µM), 85.3% (active); in experiment [2] (setting [7]), -6%; in experiment [2] (setting [8]) it was 26%; in experiment [2] (at 50.0 µM), 61%. The growth inhibition in experiment [3] (setting [7]) is -5%; in experiment [3] (setting [8]) it was 33%; in experiment [3] (at 50.0 µM), 54%; in experiment [4] (setting [7]) it was -18%; in experiment [4] (setting [8]) it was 8%; in experiment [4] (at 50.0 µM) it was -11.1%. For the same molecule, the growth inhibition was -14% in experiment [5] (setting [7]); 38% in experiment [5] (setting [8]); 67.8% in experiment [5] (at 50.0 µM); 2% in experiment [6] (setting [7]); 39% in experiment [6] (setting [8]); 37.7% in experiment [6] (at 50.0 µM).
